Results filed as inconclusive are left out. A number with no mark means an inactive call. The source made the active and inactive calls. The call rests on the fitted dose curve; in most records, active means well fitted cell-killing curve with a large enough effect in the repeat runs; inconclusive means weak or mixed curves, or effect the other way; inactive means flat fitted curve, though single readings scatter.
Assay: qHTS RealTime-Glo MT Cell Viability Assay in HEK293 cells - 40 hour (AID 1224874); further: nearly all actives have a fitted effect of over 50% in size
Conditions: RealTime-Glo luminescence; max response: stronger effect = lower value
Source text: U.S. Tox21 Program National Center for Advancing Translational Sciences [NCATS] NIH Chemical Genomics Center [NCGC] U.S. Environmental Protection Agency [EPA] National Institutes of Environmental Health Sciences [NIEHS] National Toxicology Program [NTP] U.S. Food and Drug Administration [FDA] Tox21 Assay Overview: Measure of cell viability is critical in the cell-base assay. Analysis of cell viability is necessary for the characterization of cell responses to cytotoxic drugs and environmental stress. A RealTime-Glo MT Cell Viability Assay to monitor cell viability in real time of continues cell culture during 40 hours of compound treatment was used to screen Tox21 10K library compounds in Hek293 cells. The RealTime-Glo MT Cell Viability Assay is a nonlytic, homogeneous, bioluminescent method to measure cell viability in real time using a simple, plate-based method. The assay involves adding NanoLuc luciferase and a cell-permeant prosubstrate to cells in culture. Viable cells reduce the proprietary prosubstrate to generate a substrate for NanoLuc luciferase. This substrate diffuses from cells into the surrounding culture medium, where it is rapidly used by the NanoLuc Enzyme to produce a luminescent signal. The signal correlates with the number of viable cells, making the assay well suited for cytotoxicity studies.
Tox21 Assay Protocol Summary: The mixture of Hek293 cell suspension and reagents were dispensed at 600cells/6 ul/well in 1536-well tissue culture treated black solid bottom plates using a Multidrop dispenser. After the assay plates were incubated at a 37 C/5% CO2 incubator for 5 hours, 23 nL of compounds dissolved in DMSO, positive and negative controls was transferred to the assay plate by a pintool work station. The plates were incubated at 37 C for 40 hours. The luminescence intensity were measured at 0h, 8h, 16h, 24h, 32h and 40h time points using ViewLux plate reader during compound treatment.
With C1CCOC1 the max response was 0.369%.
With CCC(=O)O[C@]1(C(=O)SCF)[C@H](C)C[C@H]2[C@@H]3C[C@H](F)C4=CC(=O)C=C[C@]4(C)[C@@]3(F)[C@@H](O)C[C@@]21C the max response was 2.57%.
Work on CCNCCO yielded a max response of 9.13%.
In the case of CCCC(CCC)(C(=O)OCC)C(=O)OCC, the max response is reported as 0.553%.
In the case of Cn1cnc2c(F)c(Nc3ccc(Br)cc3Cl)c(C(=O)NOCCO)cc21, the max response is reported as -9.97%.
Work on COC(C)CCO (stereo not given) yielded a max response of 6.13%.
O=C1C=CC(=O)O1 showed a max response of 12.6%.
Compound CCOC(=O)C1CC(=O)C(=C(O)C2CC2)C(=O)C1 (stereo not given) has a max response of 0.979%.
Work on C[C@@H](N)C(=O)O yielded a max response of 1.04%.
CC(=O)N(CC(O)CN(C(C)=O)c1c(I)c(C(=O)NCC(O)CO)c(I)c(C(=O)NCC(O)CO)c1I)c1c(I)c(C(=O)NCC(O)CO)c(I)c(C(=O)NCC(O)CO)c1I (stereo not given) showed a max response of 0.602%.
Compound Cc1cc(S(=O)(=O)O)c(N)cc1Cl has a max response of -1.1%.
CCCNC(C)(C)COC(=O)c1ccccc1 showed a max response of 2.27%.
With Cc1onc(-c2ccccc2)c1C(=O)Cl the max response was 5.64%.
For O=c1[nH]cnc2c1ncn2[C@@H]1O[C@H](CO)[C@@H](O)[C@H]1O, the max response was 1.22%.
Compound ICCc1ccccc1 has a max response of 22.5%.
With Cc1nc(N)nc(N)c1-c1ccc(Cl)c(Cl)c1 the Potency was 1.07 µM (active).
CCC1(C)NC(=O)NC1=O (stereo not given) showed a max response of -2.11%.
In the case of Nc1ccc2ccccc2c1S(=O)(=O)O, the max response is reported as -4.03%.
CC(=O)OC(C)OC(C)=O gave a max response of 0.965%.
For Nc1cccc(S(=O)(=O)O)c1, the max response was 3%.
Work on CN1CCN(c2c(F)cc3c(=O)c(C(=O)O)cn4c3c2SCC4)CC1 yielded a max response of 6.23%.
Work on COc1cc(C)ccc1C(C)C yielded a max response of 3.29%.
C=CCCC=C gave a max response of 4.67%.
Work on Oc1ccccc1F yielded a max response of 16.1%.
For CC(C)CC(=O)OCc1ccccc1, the max response was 3.51%.
With CCC(=O)c1ccc2c(c1)N(CCCN(C)C)c1ccccc1S2 the Potency was 19 µM (active).
Compound CCCCCCC has a max response of -15.1%.
Compound CCCc1c2oc(C(=O)O)cc(=O)c2cc2c(=O)cc(C(=O)O)n(CC)c12 has a max response of 1.42%.
For NCCC(O)(P(=O)(O)O)P(=O)(O)O, the max response was 3.89%.
With O=C1CCCc2ccccc21 the max response was 23.3%.
For Cc1nnc(SCC2=C(C(=O)O)N3C(=O)[C@@H](NC(=O)Cn4cnnn4)[C@H]3SC2)s1, the max response was 6.83%.
In the case of C=Cc1ccccc1, the max response is reported as 10.3%.
Cc1cccc(C)c1NC(=O)CN1CCCCCC1 showed a max response of 5.59%.
O=C(O)c1cccc(Cl)c1Cl showed a max response of -7.63%.
Work on NC/C=C/C(=O)O yielded a max response of 2.11%.
In the case of CCN(O)CC, the max response is reported as 12.4%.
In the case of NC(Cc1ccc(F)cc1)C(=O)O (stereo not given), the max response is reported as 2.65%.
CC(C)NCC(O)COc1ccc(CCOCC2CC2)cc1 (stereo not given) gave a max response of -6.16%.
Work on O=C(CCCl)NCc1ccccc1 yielded a max response of -3.01%.
O=Cc1ccc(O)c(O)c1O gave a max response of 1.24%.

From PubChem BioAssay (Tox21)
On the % scale 0 is the no-effect control and ±100 the full control effect; potency means the concentration at half of the fitted maximal effect.
